Measurements as given in the supplement of paper PMC10941209.

System: HFF
Test: cell viability relative to DMSO control; higher = less cytotoxic
Conditions: 1 µM; 72 h
Description: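 Single-dose cytotoxicity screen of the MMV Pandemic Response Box at 1 uM on human foreskin fibroblasts (HFF), 72 h at 37 C. Viability measured by MTT (OD 550 nm) and normalised to the DMSO control (% survival).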

Row | Compound | cell viability
1 | Cc1cc(C)n2nc(C(=O)NS(=O)(=O)c3c(C)cccc3OC(F)(F)F)nc2n1 | 72.2%
2 | O=S(=O)(Nc1cccc2cccnc12)c1ccccc1 | 64.1%
3 | COc1ccc(C[C@@H](C)[C@@H](C)Cc2ccc(OC)c(OC)c2)cc1OC | 65.2%
4 | CNc1nc(=O)[nH]cc1F | 68.4%
5 | COc1cc(NS(=O)(=O)c2ccc(C)cc2)c2ncccc2c1 | 72.5%
6 | O=C(CC1Sc2ncnn2C1=O)Nc1ccc(Br)cc1 (stereo not given) | 59.7%
7 | CC(C)(C)OC(=O)NCc1ccc(C(=O)N[C@H]2CCOC2=O)cc1 | 65.7%
8 | O=C(Nc1cccc(C2=NCCN2)c1)c1ccc(-c2ccc(C(=O)Nc3cccc(C4=NCCN4)c3)cc2)cc1 | 63.4%
9 | O=C(Cc1ccccc1F)Nc1nc2ccccc2[nH]1 | 69.7%
10 | C[C@H](c1cccc2ccccc12)N(C)Cc1ccccc1 | 65.7%
11 | CC1(C)Cc2c(C#N)c(SCCc3ccccc3)nc(N3CCOCC3)c2CO1 | 81.4%
12 | CCNC(=O)Nc1cc(-c2ccccc2)c(-c2cncc(C(=O)O)c2)cn1 | 63.8%
13 | Oc1cccc(C(Nc2nccs2)c2ccc3cccnc3c2O)c1 (stereo not given) | 72%
14 | CS(=O)(=O)c1ccc(Oc2ccc(Cl)cc2)cc1 | 69.7%
15 | COc1ccc(CNC(=O)C2CCN([C@H](C)c3cccc4ccccc34)CC2)cc1 | 62.6%
16 | OCCCCn1cnc2c(O)nc(NCc3ccc(Cl)c(Cl)c3)nc21 | 62.2%
17 | N[C@@H]1CN(c2c(F)cc3c(=O)c(C(=O)O)cn([C@@H]4C[C@@H]4F)c3c2Cl)CC12CC2 | 60.8%
18 | Nc1nc2c(ncn2COC(CO)CO)c(=O)[nH]1 | 68.6%
19 | NC[C@H]1O[C@H](O[C@H]2[C@H](O)[C@@H](O[C@H]3O[C@H](CO)[C@@H](O)[C@H](N)[C@H]3O)[C@H](N)C[C@@H]2N)[C@H](N)C[C@@H]1O | 68.2%
20 | O=C(N[C@H](Cc1cccc2ccccc12)C(=O)NCCc1c[nH]cn1)C1Cc2ccccc2C1 | 62.3%
21 | O=C1[C@H](CC[C@H](O)c2ccc(F)cc2)[C@@H](c2ccc(O)cc2)N1c1ccc(F)cc1 | 73%
22 | CCCNc1ccc(S(=O)(=O)Nc2cc(C)on2)cc1 | 69.3%
23 | OCCC#Cc1nc(-c2ccc(F)cc2)c(-c2ccncc2)n1CCCc1ccccc1 | 81.7%

Row | Compound | cell viability
24 | CCCCCOc1ccc(/C=C2\Oc3c(ccc(O)c3O)C2=O)c(O)c1 | 69.6%
25 | CCC[C@H](NC(=O)[C@@H]1[C@H]2CCC[C@H]2CN1C(=O)[C@@H](NC(=O)[C@@H](NC(=O)c1cnccn1)C1CCCCC1)C(C)(C)C)C(=O)C(=O)NC1CC1 | 61.8%
26 | c1cc(CN2CCCNCCNCCCNCC2)ccc1CN1CCCNCCNCCCNCC1 | 63.9%
27 | Oc1c(C(Nc2nc3ccccc3s2)c2ccc(OC(F)F)cc2)ccc2cccnc12 (stereo not given) | 57.5%
28 | COc1ccc(NC(=O)CC2Sc3ncnn3C2=O)cc1 (stereo not given) | 73.4%
29 | O=[N+]([O-])c1cn(Cc2nc(O)nc(O)c2Br)cn1 | 70.3%
30 | C[Si]1(C)CCN(Cc2cc(-c3ccc(Cl)cc3)n(-c3ccc(Cl)cc3)n2)CC1 | 82.5%
31 | O=C(CSc1nnc(Br)n1-c1ccc(C2CC2)c2ccccc12)Nc1ccc(C(=O)O)cc1Cl | 66.5%
32 | O=C(NC(=O)N1CCCc2ccccc21)c1cccc(Cl)c1 | 75.5%
33 | CC[C@@H]1C(=O)OC[C@@H]1Cc1cncn1C | 62.8%
34 | Nc1nc2c(ncn2COCCO)c(=O)[nH]1 | 68.8%
35 | CCc1cc(Nc2cc(=O)n(CCN3CCN(C(=O)c4ccccc4)CC3)c(=O)[nH]2)ccc1C | 68.7%
36 | O=C(Nc1[nH]c(=O)ncc1F)c1ccccc1 | 64.8%
37 | CC1(C)CC(NC(=O)C(=O)Nc2ccc(Cl)cc2)CC(C)(C)N1 | 69.1%
38 | O=C(O)c1ccc(-c2ccc(O[C@H]3O[C@H](CO)[C@@H](O)[C@H](O)[C@@H]3O)cc2)cc1 | 63.9%
39 | CN(C)c1[nH]c(=O)ncc1F | 72%
40 | O=C(O)c1ccccc1Sc1ncnc2sc3c(c12)CCC3 | 67.7%
41 | COc1ccc(COc2cc3oc(=O)c4cc(C(C)O)ccc4c3cc2OC)cc1 (stereo not given) | 57.3%
42 | Cc1[nH]c2ccccc2c1CCNCc1ccc(/C=C/C(=O)NO)cc1 | 19%
43 | Cc1ccc(NC(=O)c2ccc(CN3CCN(C)CC3)cc2)cc1Nc1nccc(-c2cccnc2)n1 | 50.1%
44 | Cc1c(F)cccc1NC(=O)Nc1ccc(Cl)c(S(=O)(=O)[C@H]2CCCNC2)c1O | 60.8%
45 | C=C(C)[C@@H]1CC[C@]2(C(=O)O)CC[C@]3(C)[C@H](CC[C@@H]4[C@@]5(C)CC[C@H](O)C(C)(C)[C@@H]5CC[C@]43C)[C@@H]12 | 69.3%
